IL1B secr inh: blocks inflammasome-driven IL-1 beta release | actives 4.7% (n = 360,000) | activity change, % at 57.5 µM | THP-1 LPS/ATP IL-1B secretion, AlphaLISA, 16 h; hits give low values; in the data active = activity change below about -50%; inconclusive = mostly about -30% to -49%
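THP-1 cells pretreated 1 hr with compounds (up to 57.5 uM final), then stimulated with LPS (250 ng/mL final) plus ATP (1.25 mM final); secreted IL-1B measured by AlphaLISA after 16 hr, decreased signal indicating inhibition.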
DT40 TDP1 CPT: DT40-hTDP1 cell growth loss with CPT; Potency, µM (highest dose often 46.2 µM), actives largely listed as inhibitors; chicken DT40 Tdp1-/-;hTDP1 cells + 20 nM CPT, ATP luminescence, 48 h; actives 12% (n = 420,000); note: nearly all actives have a fitted effect of over 55% in size
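Chicken DT40 Tdp1-/- cells complemented with human TDP1, 400 cells/well, exposed to compounds plus 20 nM camptothecin for at least 48 h at 37 C; viability read as ATP content by CellTiter-Glo luminescence.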
HT1080NT lethal: kills 2HG-producing HT-1080-NT fibrosarcoma cells; Potency, µM (top dose mostly 46.1 µM), hits mostly cytotoxic; actives 1.6% (n = 360,000); HT-1080-NT fibrosarcoma viability, CellTiter-Glo ATP luminescence, 48 h;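 note: NT is the 2HG producing partner of a matched IDH1 knockdown line; nearly all actives have a fitted effect of over 55% in size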
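Fibrosarcoma NT cells, 750 per well in 5% FBS RPMI, were exposed to compound for 48 hours. Viability: CellTiter-Glo luminescence.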
HT1080 IDH1KD tx: kills HT-1080 cells with IDH1 knockdown; Potency, µM (series often up to 46.1 µM), most hits filed as cytotoxic; HT-1080 IDH1 knockdown viability, ATP luminescence, 48 h; AID 686971; actives 2% (n = 360,000)
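Viability of IDH1-knockdown HT-1080 fibrosarcoma cells was assessed by CellTiter-Glo after 48 h at 37 °C with titrated compound; concentration-effect curves were classified by fit quality and response size.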
uPA generation: blocks generation of uPA at the cell surface. cell surface uPA generation assay, qHTS. Potency, µM (series often up to 38.3 µM), most hits filed as inhibitors. actives 0.31% (n = 330,000). AID 540303; active = well fitted inhibition curve with a large enough effect; inconclusive = small, poorly fitted or top-dose-only effect; inactive = no such curve, though single readings can be large or run the other way; tested in mouse RAW 264.7 cells; note: nearly all actives have a fitted effect of over 55% in size
TDP1 cell noCPT: qHTS for Inhibitors of human tyrosyl-DNA phosphodiesterase 1 (TDP1): qHTS in cells in absence of CPT. actives 15% (n = 420,000). DT40 Tdp1-/- hTDP1 cells, no CPT, ATP luminescence, 48 h. Potency, µM (top dose mostly 46.2 µM), hits mostly inhibitors. AID 686978, 2013; note: nearly all actives have a fitted effect of over 55% in size
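Cells were dispensed at 400 per well, compounds added by pin tool, plates incubated ≥48 hr at 37 °C, then CellTiter-Glo added for 30 min at room temperature before luminescence reading. Line: DT40 Tdp1-/- complemented with hTDP1; camptothecin omitted.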
A number is an active result; . = inactive; ? = inconclusive; / = no result given; ! = not confirmed by another sample; [ ] = remark or other dose. The list is not random: actives were taken first. Their share in the collection is about 19%. Unless noted, calls come from the whole dose curve; as a rule, active = well fitted curve in the direction sought with a large enough effect; inconclusive = small, poorly fitted or top-dose-only effect, or another doubt; inactive = no such curve, though single readings can be large; an effect the other way counts as inactive or inconclusive.

SMILES | IL1B secr inh | DT40 TDP1 CPT | HT1080NT lethal | HT1080 IDH1KD tx | uPA generation | TDP1 cell noCPT
CC1CN(c2nc3ccccc3nc2NS(=O)(=O)c2ccccc2)CC(C)O1 (configuration not stated) | . | . | . | . | . | .
O=C1C=C(OCCF)CC(c2ccc(Br)cc2)O1 (configuration not stated) | . | . | . | . | / | .
CN(C)CCNC(=O)CN1C(=O)COc2ccc(S(=O)(=O)N3CCCC3)cc21 | / | . | / | / | / | .
C[C@]12CCC(=O)C=C1C=C[C@@H]1[C@@H]2CC[C@@]2(C)[C@H]1CC[C@@]21CCC(=O)O1 | . | ? | . | . | . | 15µM!
CCCCN(C)C(=O)Cn1c(SCC(=O)Nc2ccc(C)c(C)c2)nc2ccccc21 | / | ? | / | / | / | 13µM
CCN(CC)C(=O)[C@H]1CC(CC(=O)NCCN2CCOCC2)C(=O)N2CCc3c([nH]c4ccc(OC)cc34)[C@]12C (some centres not stated) | . | . | . | . | . | .
COc1ccc2c(c1)c1c(n2C)[C@@H]2CC=C(CO)[C@@H](C1)N2C | . | . | . | . | . | .
Cc1ccc2[nH]c(O)c(N=NC(=O)c3ccc(NS(=O)(=O)c4cccs4)cc3)c2c1 | . | 15µM | . | . | . | ?
COc1cc(C(=O)NC(CCSC)C(=O)Nc2ccc(N3CCOCC3)cc2)cc(OC)c1OC (configuration not stated) | . | . | . | . | / | .
O=c1c2sc3ccccc3c2n(Cc2cccc(F)c2)c(=O)n1Cc1ccccc1 | / | ? | / | / | / | 16µM
COc1cc(/C=N\NC(=O)C2COc3ccccc3O2)cc(OC)c1O (configuration not stated) | -71 | . | . | . | . | .
C#CCn1c(=NC(=O)c2ccc(Br)s2)sc2cccc(OC)c21 | . | ? | ? | . | ? | 21µM
CCCCN(C=O)c1c(CC)nc2c(OCc3ccc(C(F)(F)F)cc3)cccn12 | -65 | 12µM | ? | ? | / | 12µM
Cc1cc(C(=O)OC(C)C(=O)NC2CCCCC2C)c2ccccc2n1 (configuration not stated) | . | . | . | . | / | .
Cc1cccc(C)c1-c1ccc(CN2C(CC(C)C)C(=O)N(Cc3cn(CCO)nn3)CCS2(=O)=O)cc1 (configuration not stated) | -57 | ? | . | . | ? | ?
COCCN(CC(=O)Nc1cccc(C)c1C)C(=O)C1(c2ccc(Cl)cc2)CCC1 | -53 | ? | . | . | . | ?
CCOC(=O)C1=C(CCl)NC(=O)NC1c1ccc2c(c1)OCO2 (configuration not stated) | -100 | 15µM | ? | ? | . | 2.6µM
OC(CSc1ccccc1Cl)CN1CCN(c2ccc(F)cc2)CC1 (configuration not stated) | . | 18µM | ? | ? | / | 23µM
COc1ccc(CCNC(=O)CC(c2ccccc2)c2cccc(C)c2O)cc1OC (configuration not stated) | . | 12µM | . | . | . | 9.2µM
CC1=C(C(=O)Nc2ccc(Cl)cc2)C(C(C)C)n2nc(SCc3ccc(Cl)cc3)nc2N1 (configuration not stated) | / | 16.4µM | / | / | / | 23.1µM
CCOC(=O)C1CCN(C(=O)c2ccc(N3CCCC3=O)cc2)CC1 | . | . | . | . | . | .
CCOc1ccc(NC(=O)CCS(=O)(=O)c2ccc(Br)s2)cc1 | / | 18.4µM | / | / | / | 14.6µM
NC(=O)C1CCN(Cc2nc3cc(C(F)(F)F)ccc3c(=O)[nH]2)CC1 | . | . | . | . | ? | .
CC(=O)NCCC(=O)N1CCCC(C(=O)c2ccc3c4c(cccc24)CC3)C1 (configuration not stated) | . | ? | . | . | . | ?
COc1cc2cc(C(=O)N(C)Cc3ccccc3)[nH]c2cc1OC | . | . | . | . | . | .
SMILES | IL1B secr inh | DT40 TDP1 CPT | HT1080NT lethal | HT1080 IDH1KD tx | uPA generation | TDP1 cell noCPT
C=C(C1=CCN(S(=O)C(C)(C)C)[C@@H]1CCO)c1ccccc1 (some centres not stated) | . | 7.3µM | . | . | . | 23µM
O=C(NCc1ccccc1)c1ccc2c(c1)C(=O)N(Cc1cccnc1)C2=O | . | . | . | . | . | .
Cc1cc(C)c(C#N)c(OCC2CCCO2)n1 (configuration not stated) | . | . | . | . | / | .
Cn1ncc2c(N3CCN(c4ccc(Cl)c(Cl)c4)CC3)ncnc21 | -60.1 | 10.3µM | ? | ? | . | 7.31µM
CCOc1cc(/C=N/O)cc(Br)c1OCC | . | . | . | . | . | .
Cc1cccc(C(=O)Nc2cc3c(cc2N2CCCCC2)n(C)c(=O)c(=O)n3C)c1 | / | . | / | / | / | .
CN(C)c1ccc(C=c2c3cc(O)ccc3n3c2cc(-c2ccccc2)[n+]3C)cc1 | -105 | 7.3µM | . | ? | . | ?
O=c1c(OC2OC(CO)C(O)C(O)C2OC2OC(CO)C(O)C(O)C2OC2OC(CO)C(O)C(O)C2O)c(-c2ccc(O)c(O)c2)oc2cc(O)cc(O)c12 (configuration not stated) | . | 15µM | . | . | . | 21µM
CN(C)c1ncc2nc(-c3ccccc3)c(=O)n(C[C@H]3CCCO3)c2n1 | / | . | / | / | / | .
COc1ccccc1OCCNC(=O)c1ccc(NC(=O)CC2SC(N3CCCC3)=NC2=O)cc1 (configuration not stated) | . | . | . | . | . | .
Cc1cccc(N(CC(=O)NCCc2ccccc2)S(=O)(=O)c2ccccc2)c1C | / | 16µM | / | / | / | 18µM
CC(C)CC1C(=O)N(Cc2cn(CCC3OCCO3)nn2)CCS(=O)(=O)N1Cc1ccc(-c2cccc(N(C)C)c2)cc1 (configuration not stated) | . | ? | ? | . | / | 21µM
COCCN(C(=O)CSc1nnc(Nc2ccccc2F)s1)c1c(N)n(Cc2ccccc2)c(=O)[nH]c1=O | ? | . | . | . | . | .
Cc1ccc2nc(-c3cccc(Br)c3)c(Cc3ccccn3)n2c1 | . | 21µM | . | ? | / | ?
O=C(c1cccc(Cl)c1)N1CCN(Cc2ccc3c(c2)OCO3)CC1 | . | . | . | . | . | .
CCOC(=O)c1ccc(NC(=O)CN(C)S(=O)(=O)c2ccc(Br)s2)cc1 | -71.7 | . | . | . | . | ?
COc1ccc(-c2cn3c(n2)sc2cc(C(=O)NCCCN4CCN(C)CC4)ccc23)cc1 | / | 1.16µM | / | / | / | 1.3µM
CCNC(=O)C1(C)CCCN(C(=O)c2cc3ccccc3s2)C1 (configuration not stated) | . | . | . | . | / | .
COc1ccc(S(=O)(=O)N2CCN(C(=O)N3CCOCC3)C2C)cc1 (configuration not stated) | . | . | . | . | . | .
COc1cc(-c2ccc(N3C(c4ccsc4)=Cc4ccc(F)cc4C3c3c[nH]c4ccc(C#N)cc34)cc2)cc(OC)c1OC (configuration not stated) | . | ? | . | . | / | ?

Assay outcomes: PubChem, National Center for Advancing Translational Sciences (NCATS)
